From ChEMBL document CHEMBL3988442, “University of Dundee, Small-Polar-MMV Screening Library” (2021) come the findings set out here.

About 1,200 (3.2%) of roughly 38,000 compounds showed an effect of 50% or more. The median lay at about -58%. For the sample, strong results were picked, then their nearest neighbours and some compounds at random.

The test deals with Plasmodium falciparum. In words: Calibr Malaria Delayed Death Assay SOP. The format is functional, organism-based. Details: scale not given: in the data most compounds retested in dose-response had high values. To be noted: concentration 4.99e-06 (unit not given; other assays of the set use mol/L).
For `CC(NCC1(N(C)C)CCOCC1)c1ccc(S(C)(=O)=O)cc1` (stereo not given), the “Percent Effect” value is reported as -124.5%.

For the compound `O=C(NCCc1ccncc1)c1cccc(S(=O)(=O)NC2CCOC2)c1` (stereo not given), the “Percent Effect” value is -7.029%.

On to `COCCCNc1nc(CNC(C)=O)cc(-c2ccco2)n1`, for which the “Percent Effect” value is -87.48%.

`Fc1ccc(C2(CNC3=NCCCN3)CCC2)cc1.I`: the “Percent Effect” value was -5.202%.

For the compound `CC(NC(=O)N1CCN(c2cccs2)CC1)c1ccncc1` (stereo not given), the “Percent Effect” value is -36.24%.

For the compound `CCN(Cc1ccc(S(C)(=O)=O)cc1)Cc1nc(COC)no1`, the “Percent Effect” value was -129.1%.

Consider `Cc1cnc(N2C(=O)CSC2c2cccs2)s1` (stereo not given), for which the “Percent Effect” value is listed as -26.83%.

Regarding `Cc1ccc(CNCC2Cn3nncc3CO2)s1` (stereo not given), the “Percent Effect” value is on record as -76.38%.

`Cn1cccc1C(O)CNC(=O)COc1ccccc1F` (stereo not given): the “Percent Effect” value was determined as -31.9%.

For the compound `O=C(NCc1ccccc1)NCC1CCN(Cc2ccsc2)CC1`, the “Percent Effect” value is recorded as -54.93%.

`CC(=O)c1ccc(CNC(=O)c2c(C)cc(C)cc2C)nc1C`: the “Percent Effect” value is -62.27%.

Consider `CC(Oc1ccc2c(c1)OCO2)C(=O)Nc1ccon1` (stereo not given), for which the “Percent Effect” value is recorded as -56.4%.

For the compound `c1ccc(C2CN(C3CC3)CC3(CCN(Cc4cscn4)CC3)C2)cc1` (stereo not given), the “Percent Effect” value came out at 80.59%.

As to `CCCc1nc(CN(CC)Cc2ccoc2)no1`, the “Percent Effect” value is listed as -101%.

Regarding `CN(C)[C@@H]1CCN(S(=O)(=O)C2CC2)[C@H]1Cc1ccccc1.O=C(O)C(F)(F)F`, the “Percent Effect” value is 63.58%.

Consider `CN1CCN(CC(NCc2cccc(O)c2)c2ccccc2)CC1` (stereo not given), for which the “Percent Effect” value is on record as -102.1%.

Take `Nc1cccnc1N1CCC(O)CC1`: the “Percent Effect” value was -81.29%.

`Cn1ncc2c1CCCC2NCc1cccc(OC2CCCC2)c1` (stereo not given): the “Percent Effect” value was 2.699%.

On to `COc1ccc(CN(C)CCS(=O)(=O)c2ccc(Cl)cc2)cc1OC`, for which the “Percent Effect” value was -60.68%.

As for `Cn1cc(C(NCCc2ccccn2)c2cccc(F)c2)cn1` (stereo not given), the “Percent Effect” value was -2.846%.

Turning to `CN(C)CCN1CCN(Cc2ccco2)Cc2cccnc21.O=C(O)C(F)(F)F.O=C(O)C(F)(F)F.O=C(O)C(F)(F)F`, the “Percent Effect” value is 11.84%.

In the case of `CC(C)N1CCOC(Cc2nn3c(Cc4ccccc4)nnc3s2)C1` (stereo not given), the “Percent Effect” value is reported as -78.89%.

`Cc1noc(C)c1CS(=O)(=O)CC(=O)N(C)Cc1cccc(F)c1`: the “Percent Effect” value is recorded as -32.62%.

Turning to `CCc1c(C)sc2ncnc(N3C[C@H](O)[C@@H](N4CCCC4)C3)c12`, the “Percent Effect” value is listed as 60.55%.

For `COC(=O)c1cc2c(=O)n(C3CC3)ccc2nc1C`, the “Percent Effect” value is on record as -61.53%.

For the compound `COc1cccc(CN2CC3(CCNCC3)CCC2=O)c1OC`, the “Percent Effect” value is 6.381%.

As to `Cc1ccsc1CN(CCN(C)C)C(=O)c1cc2ccccc2[nH]1`, the “Percent Effect” value is recorded as -0.6518%.

For `COC(=O)c1cnn(-c2cc(Oc3cccc(C)c3)ncn2)c1N`, the “Percent Effect” value was -10.04%.

As for `CO[C@H]1CCN(Cc2c(C)noc2C)[C@@H]2CN(Cc3ccncc3)C[C@H]12.O=C(O)C(F)(F)F.O=C(O)C(F)(F)F.O=C(O)C(F)(F)F`, the “Percent Effect” value was -5.39%.

Consider `Cc1cc(-n2cccn2)ccc1CN1CCOCC(CN(C)C)C1` (stereo not given), for which the “Percent Effect” value is listed as 73.33%.

Regarding `O=C1CCCN1CCN1CCCC(c2ccn[nH]2)C1` (stereo not given), the “Percent Effect” value was 13.33%.

Consider `COC(=O)c1cc(OC)c(OC)cc1NCc1c(C)noc1C`, for which the “Percent Effect” value is given as -119.4%.

For `OCC1CCCCN1CCn1ccnc1-c1nc2ccccc2[nH]1` (stereo not given), the “Percent Effect” value is 10.13%.

With `CC(C)(O)CCc1cccc(C(=O)NCc2cnn3cccnc23)c1`, the “Percent Effect” value is listed as -126.6%.

Turning to `COCC(=O)N(Cc1ccc2[nH]ccc2c1)C1CC1`, the “Percent Effect” value is -74.09%.

On to `COCCN(Cc1sccc1C)C(=O)COc1ccccc1O`, for which the “Percent Effect” value was -70.17%.

Regarding `CCOCc1cncc2c1CCN(C(=O)c1cscn1)C2.O=C(O)C(F)(F)F`, the “Percent Effect” value is on record as -50.24%.

For `CN(C)C1(CNc2ncc(Br)cn2)CCOCC1`, the “Percent Effect” value is recorded as 27.48%.

For `O=C(CCc1nnc2ccccn2c1=O)NCc1cccnc1`, the “Percent Effect” value is -35.93%.

Turning to `O=C(CCc1ccccc1)NCC1CCN(Cc2ccsc2)CC1`, the “Percent Effect” value is listed as 18.12%.

Turning to `O=C(NC(CN1CCCC1)c1ccccc1)c1c(O)cc(F)cc1F` (stereo not given), the “Percent Effect” value was -93.48%.

For the compound `CC(C)OC[C@H]1CCC[C@]12CN(C(=O)C1CCOCC1)CCO2`, the “Percent Effect” value is reported as -62.83%.

`Cc1cc(C)c(N(CC(O)CNCc2ccco2)S(C)(=O)=O)c(C)c1.O=C(O)c1ccccc1` (stereo not given): the “Percent Effect” value is given as 59.67%.

For the compound `COc1ccc(CNC(C)c2cccc(Br)c2)c(OC)c1OC.Cl` (stereo not given), the “Percent Effect” value was found to be 66.18%.

Turning to `NCC1(c2cccc(C(F)(F)F)c2)CCCCC1`, the “Percent Effect” value stood at -1.273%.

For `COCC1(Nc2nc(C)nc3c2cnn3C)CCCC1`, the “Percent Effect” value is on record as -148.5%.

With `CC(C)C(N)CNS(=O)(=O)Cc1cccc2cccnc12.Cl` (stereo not given), the “Percent Effect” value was 3.917%.

Consider `Cc1noc([C@H]2COC[C@H]3CN(C(=O)Cc4cccs4)C[C@H]32)n1`, for which the “Percent Effect” value is recorded as -60.46%.

Take `Cc1ccccc1C1(CN)CCCCC1`: the “Percent Effect” value is 91.14%.

`CC(C)NC(=O)CSc1nc2c(cnn2CCO)c(=O)[nH]1`: the “Percent Effect” value is -19.17%.

On to `CCN(C(=O)CN1CCn2c(C)nnc2C1)C1=CCCCC1`, for which the “Percent Effect” value is 8.289%.

For `Cc1c(C)n(Cc2ccccn2)c2nc3c(c(N)c12)CCCCCC3`, the “Percent Effect” value is reported as 58.63%.

As for `COc1ccc(CNC(=O)C2=NN(c3ccc(C)cc3)C(=O)CN2)cc1`, the “Percent Effect” value is reported as 74.74%.

For the compound `Cc1noc(C)c1CCCNc1cnccn1`, the “Percent Effect” value is -49.46%.

As for `CCN(C(=O)C1=NN(c2ccccc2)C(=O)CN1)c1ccccc1`, the “Percent Effect” value is recorded as -71.25%.

As to `NC(=O)CN(Cc1ccc(Br)cc1)C(=O)c1cccnc1`, the “Percent Effect” value was found to be -140.6%.

`Cn1cc(CNC2CCCOc3c2ccc2ccccc32)cn1` (stereo not given): the “Percent Effect” value worked out at 61.58%.

Turning to `Cl.Cl.O[C@@H]1C[C@@](CNCc2ccc(Cl)cc2)(COc2cccnc2)C[C@@H]1O`, the “Percent Effect” value stood at 70.01%.

Consider `CCN(Cc1nc(COC)no1)C(=O)CCn1c(C)cc2ccccc21`, for which the “Percent Effect” value was determined as 5.524%.

As to `CS(=O)(=O)Cc1ccccc1NCc1cc(Cl)ccc1Cl`, the “Percent Effect” value is listed as -167.2%.

Consider `CCc1ccc2nc(NCCCN(CCO)CCO)cc(C)c2c1`, for which the “Percent Effect” value is 83.32%.

`CCOCCC(=O)Nc1ccnn1-c1ccc(Cl)cc1`: the “Percent Effect” value is given as -25.55%.

Regarding `CCOc1cccc(CNC(=O)NCC(O)c2cccc(F)c2)c1` (stereo not given), the “Percent Effect” value is -6.007%.

Regarding `Cn1ccnc1CN1CCc2ncnc(N3CCCC(C#N)C3)c2CC1` (stereo not given), the “Percent Effect” value is on record as -81.1%.

Consider `CCS(=O)(=O)N1CCc2cc(C(=O)N(C)C)c(NCC3CC3)nc2CC1`, for which the “Percent Effect” value is -99.83%.

On to `c1cnc(N2CCCC3(CCN(Cc4ccsc4)C3)C2)nc1` (stereo not given), for which the “Percent Effect” value amounted to 66.41%.

As for `Cn1nc(CN2CCCCC(N)C2)c2c(Cl)cccc21` (stereo not given), the “Percent Effect” value was 65.71%.

Take `CCc1nn(C)c(Cl)c1CN1CCCC2(CC1)CN(C)C(=O)O2` (stereo not given): the “Percent Effect” value stood at -46.66%.

Regarding `O=S1(=O)CCC(CNS(=O)(=O)N2CCc3ccccc3C2)C1` (stereo not given), the “Percent Effect” value was -112.5%.

For `Oc1ccc(N2CCC(Cc3ccccc3)CC2)nn1`, the “Percent Effect” value is given as -73.68%.

As to `CO[C@H]1CCN(Cc2cnn(C)c2)[C@@H]2CN(Cc3ccncc3)C[C@H]12.O=C(O)C(F)(F)F.O=C(O)C(F)(F)F.O=C(O)C(F)(F)F`, the “Percent Effect” value was -72.72%.

For the compound `CN(C)C(=O)Cc1ccc(-c2cccc3c2CCNC3)cc1`, the “Percent Effect” value is reported as -89.76%.

For `CC(=O)c1c(C)nn(CC(=O)Nc2ccc(Br)cc2)c1C`, the “Percent Effect” value is 66.34%.

On to `CS(=O)(=O)N1CCOCC2(CCN(Cc3ccoc3)CC2)C1.O=C(O)C(F)(F)F`, for which the “Percent Effect” value is -77.45%.

With `CCN(CC)Cc1ccc(C(=O)NC2CCc3cc(F)ccc32)o1` (stereo not given), the “Percent Effect” value is recorded as 13.89%.

`COc1ccc(F)c(CN2CCCC(O)(CNCC(C)(C)C)C2=O)c1` (stereo not given): the “Percent Effect” value was 48.73%.

As to `CN(C)S(=O)(=O)N1CCOCC1CC(=O)NCCOc1ccccc1` (stereo not given), the “Percent Effect” value was -2.235%.

In the case of `Cc1[nH]c2ccc(CNC3CCN(Cc4ccccn4)CC3)cc2c1C`, the “Percent Effect” value turned out to be 93.27%.

Take `CCN(CC)CC1CN(Cc2ccc(C)s2)Cc2nccn2C1.O=C(O)C(F)(F)F.O=C(O)C(F)(F)F` (stereo not given): the “Percent Effect” value was found to be 66.72%.

Regarding `O=C(NCc1nnnn1-c1ccccc1)c1ccc(C2CCCO2)s1` (stereo not given), the “Percent Effect” value was -146%.

With `CC(C(=O)Nc1cc(F)ccc1F)N1CCN(Cc2ncc[nH]2)CC1` (stereo not given), the “Percent Effect” value is given as -135.8%.

For the compound `Fc1cccnc1N1CCC(NCc2cccc3cn[nH]c23)C1` (stereo not given), the “Percent Effect” value was -62.75%.

In the case of `Cn1ccnc1CN1CCC2(CC1)CN(c1ccccn1)CCO2.O=C(O)C(F)(F)F.O=C(O)C(F)(F)F`, the “Percent Effect” value is on record as -263.3%.

Consider `CCc1cnc(C)nc1NCCN1CCCCCC1`, for which the “Percent Effect” value is reported as 42.39%.

Turning to `Cn1ccnc1CN1CCC(c2ccnc(-c3cccc(O)c3)c2)C1` (stereo not given), the “Percent Effect” value is given as 27.57%.

In the case of `CCOC(C)C(=O)N1CCN(S(C)(=O)=O)CC1` (stereo not given), the “Percent Effect” value came to -95.85%.

On to `Cc1nc(C)n(CC2CCCCN2c2ncnc3ccsc23)n1` (stereo not given), for which the “Percent Effect” value is reported as -49.26%.

Regarding `COc1c[nH]c(C(=O)N2CCN(c3ccccc3)CC2)cc1=O`, the “Percent Effect” value is -92.19%.

With `COc1c(C(N)=O)cn(C)c1-c1nc2cc(NC(C)=O)ccc2n1C`, the “Percent Effect” value is on record as -29.86%.

Take `CCN1CCCC(O)(CNCc2ccccc2F)C1` (stereo not given): the “Percent Effect” value is reported as 38.87%.

`N#Cc1cccnc1OC1CCN(S(=O)(=O)c2ccc(F)c(Cl)c2)CC1`: the “Percent Effect” value is -120.1%.

With `CCn1cc(CN2CCN(Cc3cccc(OC)c3)C(=O)C2)cc1C#N`, the “Percent Effect” value was 47.6%.

As to `CCc1nnc(CN2CCN(c3cccc(OC)c3)C(=O)C2)o1`, the “Percent Effect” value is listed as -165.5%.

For the compound `CC(C(=O)NCC1CCCCC1)S(=O)(=O)Cc1csc(-c2cccs2)n1` (stereo not given), the “Percent Effect” value is -110.5%.

Turning to `CCOc1cccc(CNC(=O)c2cnn(CC)c2C(F)(F)F)c1`, the “Percent Effect” value is -100.3%.

`Cc1nn(C)c(Cl)c1CN1CCN(c2nccs2)C(C)C1` (stereo not given): the “Percent Effect” value is given as -15.39%.

Turning to `CC(C)C(C)N(C(=O)Cn1nc2n(c1=O)CCCCC2)C1CC1` (stereo not given), the “Percent Effect” value is -123.2%.

For the compound `Cc1nc(NC(=O)c2c(-n3cnnn3)sc3c2CCC3)sc1C`, the “Percent Effect” value amounted to -110.9%.

In the case of `Cc1cc(C(=O)Nc2cnn(CC(F)(F)F)c2)nc(N2CCOCC2)n1`, the “Percent Effect” value was -108.9%.

For the compound `Cc1cc(N2CCC(N(C)C(=O)c3ccccc3)CC2)nc(C)n1`, the “Percent Effect” value is recorded as 16.92%.
